# Measured values taken from PubChem BioAssay (EPA / NIEHS).
# Records with an inconclusive call do not appear. The source made the active and inactive calls. The calls were made as follows, unless noted: active = hit-call score of the fitted dose curve at least 0.9, where 1 is the maximum; inactive = score below 0.9.
# Key:
# [1] = ATG_M_06_TRANS: Attagene TRANS-FACTORIAL HepG2 Assay for M06 Transcription Factor (Internal Marker) (AID 2282983; active = hit-call score of the fitted dose curve at least 0.9, where 1 is the maximum;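 also: reporter transcript level by RT-PCR then capillary electrophoresis fluorescence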); settings: HepG2 Attagene TRANS M06 internal marker reporter
# Procedure, shortened: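 Background control endpoint: reporter mRNA from transiently transfected HepG2 after 24 h dosing, detected by RT-PCR with capillary electrophoresis fluorescence. Analysed for gain versus DMSO.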
# [2] = target: Nuclear respiratory factor 1 (Homo sapiens) (UniProt Q16656); experiment: ATG_NRF1_CIS: Attagene CIS-FACTORIAL HepG2 Assay for human Nuclear Respiratory Factor 1 (NRF1) Orphan Gene (AID 2282987); settings: HepG2 NRF1 cis-element reporter, Attagene multiplex; actives raise or lower the signal
# Procedure, shortened: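 HepG2 cells transiently transfected with multiple reporter transcription units under cis-regulatory promoter control, so endogenous transcription-factor activity is read. After 24 h compound exposure, reporter mRNA quantified by RT-PCR, fluorescent labelling, HpaI digestion and capillary electrophoresis; bidirectional fitting versus DMSO.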
# [3] = ATG_NFI_CIS: Attagene CIS-FACTORIAL HepG2 Assay for human Nuclear Factor I (NFI) (AID 2282989); settings: HepG2 cis-regulatory reporter, NFI response element transcription; actives raise or lower the signal
# Procedure, shortened: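 Transfected HepG2 liver cells, exposed 24 h, supplied total RNA for oligo(dT) reverse transcription and reporter-specific PCR. Labelled, HpaI-cut fragments were sized by capillary electrophoresis; DMSO set the baseline for bidirectional fitting.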
# [4] = target: Myc proto-oncogene protein (Homo sapiens) (UniProt P01106); experiment: ATG_Myc_CIS: Attagene CIS-FACTORIAL HepG2 Assay for human Myelocytomatosis (Myc) Proto-Oncogene Transcription Factor (AID 2282990); settings: HepG2, Attagene cis-reporter transcription factor activity; actives raise or lower the signal
# Procedure, shortened: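 After 24 h chemical treatment of HepG2 cells carrying multiplexed cis-regulated reporter constructs, reporter transcripts quantified by RT-PCR and capillary electrophoresis of fluorescent fragments. Gain or loss fitted against DMSO baseline.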
# [5] = ATG_NF_kB_CIS: Attagene CIS-FACTORIAL HepG2 Assay for human Nuclear Factor Kappa B (NF-kB) (AID 2282991); settings: HepG2 Attagene cis-factorial NF-kB reporter mRNA; actives raise or lower the signal
# Procedure, shortened: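 HepG2 cells transiently transfected with multiplexed cis-element reporter units measuring endogenous transcription factor activity; reporter mRNA read 24 h after dosing by RT-PCR, fluorescent labelling, HpaI digestion and capillary electrophoresis. Bidirectional fit against DMSO baseline.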
# [6] = ATG_NRF2_ARE_CIS: Attagene CIS-FACTORIAL HepG2 Assay for human Nuclear Factor Erythroid 2 Related Factor 2 (NFR2) response to Antioxidant Response Elements (ARE) (AID 2282992); settings: HepG2 Attagene ARE/NRF2 reporter, transcription factor activity; actives raise or lower the signal;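 as to AC50: reporter mRNA level measured by RT-PCR and capillary electrophoresis fluorescence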
# Procedure, shortened: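 Using transiently transfected HepG2 cells exposed for 24 h, reporter mRNA levels were determined by RT-PCR with fluorescent primer extension and capillary electrophoresis, analysed for gain or loss of signal against DMSO.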
# [7] = ATG_Oct_MLP_CIS: Attagene CIS-FACTORIAL HepG2 Assay for human Octamer-Binding Transcription Factor (Oct) (AID 2282993); settings: HepG2 Attagene cis-factorial Oct reporter, mRNA; actives raise or lower the signal
# Procedure, shortened: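 Using HepG2 cells bearing transfected cis-reporter constructs, mRNA induction was read after 24 h by fluorescent RT-PCR and capillary electrophoresis, with DMSO defining baseline for gain- or loss-of-signal fits.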
# [8] = target: Cellular tumor antigen p53 (Homo sapiens) (UniProt P04637); experiment: ATG_p53_CIS: Attagene CIS-FACTORIAL HepG2 Assay for human p53 Transcription Factor (AID 2282994); settings: HepG2 p53 cis-element reporter, Attagene mRNA; actives raise or lower the signal
# Procedure, shortened: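 In HepG2 cells, reporter transcription units under cis-regulatory promoters were transiently introduced. Following 24 h treatment, RNA was processed to labelled, digested cDNA fragments read by capillary electrophoresis; fitting was bidirectional versus DMSO.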
# [9] = ATG_M_32_TRANS: Attagene TRANS-FACTORIAL HepG2 Assay for M32 Transcription Factor (Internal Marker) (AID 2282984; active = hit-call score of the fitted dose curve at least 0.9, where 1 is the maximum;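 also: transcript level of a background control reporter unit measured by RT-PCR and capillary electrophoresis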); settings: HepG2 Attagene TRANS M32 internal marker reporter
# Procedure, shortened: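 Internal background reporter in transfected HepG2: after 24 h chemical exposure, RNA reverse-transcribed, reporter cDNA amplified, fluorescently labelled and HpaI-cut, then sized by capillary electrophoresis. Gain of signal fitted against DMSO control.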
# [10] = target: Nuclear receptor subfamily 4 group A member 2 (Homo sapiens) (UniProt P43354); experiment: ATG_NURR1_TRANS: Attagene TRANS-FACTORIAL HepG2 Assay for human Nuclear Receptor Related Protein 1 (NURR1) (AID 2282985; active = hit-call score of the fitted dose curve at least 0.9, where 1 is the maximum); settings: HepG2 Attagene TRANS reporter, mRNA readout
# Procedure, shortened: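 Reporter transcript induction, measured by RT-PCR with fluorescent labelling, HpaI digestion and capillary electrophoresis, after 24 hr dosing of human HepG2 cells transiently expressing an exogenous NR-Gal4 fusion with GAL4-UAS-driven reporters; DMSO as baseline.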
# [11] = target: Transcriptional activator Myb (Homo sapiens) (UniProt P10242); experiment: ATG_Myb_CIS: Attagene CIS-FACTORIAL HepG2 Assay for human Myeloblastosis (Myb) Proto-Oncogene Transcription Factor (AID 2282986); settings: HepG2 Attagene CIS-FACTORIAL Myb reporter transcription; actives raise or lower the signal
# Procedure, shortened: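 HepG2 cells were transiently transfected with cis-regulated multiple reporter transcription units reflecting endogenous Myb activity, then exposed to compound for 24 hours. Reporter mRNA was measured by RT-PCR with capillary electrophoresis; bidirectional fitting versus DMSO baseline.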
# [12] = BSK_3C_TissueFactor: BioMAP Diversity Plus: 3C Assay for Tissue Factor Biomarker Activity (AID 2282997); settings: BioMAP 3C HUVEC, tissue factor biomarker readout; actives raise or lower the signal
# Procedure, shortened: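 After a 24 h chemical exposure of primary human umbilical vein endothelial cells, Tissue Factor levels were quantified by ELISA.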
# [13] = BSK_3C_uPAR: BioMAP Diversity Plus: 3C Assay for Urokinase-type plasminogen activator receptor (uPAR) Biomarker Activity (AID 2282998); settings: BioMAP 3C HUVEC, uPAR biomarker ELISA; actives raise or lower the signal
# Procedure, shortened: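 In this endothelial cell-based assay, human umbilical vein primary cells were treated with chemicals and harvested at 24 h. uPAR was quantified using ELISA, with gains or losses fitted relative to DMSO controls.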
# [14] = BSK_3C_VCAM1: BioMAP Diversity Plus: 3C Assay for Vascular cell adhesion molecule 1 (VCAM1) Biomarker Activity (AID 2282999); settings: BioMAP 3C HUVEC, VCAM1 ELISA, cytokine-stimulated; actives raise or lower the signal
# Procedure, shortened: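 Activity fitted in both directions relative to DMSO, with ELISA measurement of the surface marker on primary HUVEC (3C) at 24 h post-treatment; parallel SRB staining (0.1% SRB, TCA-fixed, 560 nm) flagged overt cytotoxicity.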
# [15] = target: human Peroxisome Proliferator-activated Receptor alpha (PPARa), PPARA (gene 5465) (UniProt Q07869); experiment: ATG_PPARa_TRANS: Attagene TRANS-FACTORIAL HepG2 Assay for human Peroxisome Proliferator-activated Receptor alpha (PPARa) (AID 2283001; active = hit-call score of the fitted dose curve at least 0.9, where 1 is the maximum)
# Procedure, shortened: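 Reporter transcripts quantified by RT-PCR plus capillary electrophoresis after 24 h treatment, fitted upward relative to DMSO. Cells: human HepG2 transiently carrying multiple GAL4-UAS reporter units driven by NR-Gal4 chimeras.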
# [16] = target: human Peroxisome Proliferator-activated Receptor delta (PPARd), PPARD (gene 5467) (UniProt Q03181); experiment: ATG_PPARd_TRANS: Attagene TRANS-FACTORIAL HepG2 Assay for human Peroxisome Proliferator-activated Receptor delta (PPARd) (AID 2283002; active = hit-call score of the fitted dose curve at least 0.9, where 1 is the maximum)
# Procedure, shortened: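 Read-out is induced reporter mRNA, quantified by RT-PCR with fluorescent labelling and capillary electrophoresis after 24 h dosing. Cells are HepG2 transiently carrying multiple GAL4-UAS reporter units driven by exogenous NR-GAL4 chimeras; DMSO serves as baseline.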
# [17] = read-out: Intercellular Adhesion Molecule 1 (ICAM1), ICAM1 (gene 3383); experiment: BSK_3C_ICAM1: BioMAP Diversity Plus: 3C Assay for Intercellular Adhesion Molecule 1 (ICAM1) Biomarker Activity (AID 2283003); settings: primary human endothelial cells (HUVEC); actives raise or lower the signal
# Procedure, shortened: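 Chemicals are dosed onto primary human umbilical vein endothelium (3C system). After 24 h, ICAM-1 is measured by ELISA, and responses are fitted bidirectionally relative to DMSO.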
# [18] = target: human Retinoic Acid Receptor beta (RARb), RARB (gene 5915) (UniProt P10826); experiment: ATG_RARb_TRANS: Attagene TRANS-FACTORIAL HepG2 Assay for human Retinoic Acid Receptor beta (AID 2283004; active = hit-call score of the fitted dose curve at least 0.9, where 1 is the maximum)
# Procedure, shortened: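 Transient transfection of HepG2 with multiple reporter units → chemical dosing, 24 h → total RNA isolation → RT with oligo(dT) → reporter-specific PCR, 6-FAM primer extension, HpaI digest → capillary electrophoresis. Positive direction vs DMSO control.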
# [19] = BSK_4H_Eotaxin3: BioMAP Diversity Plus: 4H Assay for Eotaxin 3 Biomarker Activity (AID 2283000); settings: primary human endothelial cells (HUVEC); actives raise or lower the signal;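 also: CCL26 protein level quantified by ELISA in parallel with SRB cytotoxicity check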
# Procedure, shortened: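 Chemicals were added to human umbilical vein endothelium cultures, and Eotaxin-3 was quantified by ELISA at 24 h. Values were derived by bidirectional fitting with DMSO serving as negative control and activity baseline.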
# Sequence of human Peroxisome Proliferator-activated Receptor delta (PPARd), PPARD (gene 5467) (Q03181 whole entry, looked up, the tested form may be a part): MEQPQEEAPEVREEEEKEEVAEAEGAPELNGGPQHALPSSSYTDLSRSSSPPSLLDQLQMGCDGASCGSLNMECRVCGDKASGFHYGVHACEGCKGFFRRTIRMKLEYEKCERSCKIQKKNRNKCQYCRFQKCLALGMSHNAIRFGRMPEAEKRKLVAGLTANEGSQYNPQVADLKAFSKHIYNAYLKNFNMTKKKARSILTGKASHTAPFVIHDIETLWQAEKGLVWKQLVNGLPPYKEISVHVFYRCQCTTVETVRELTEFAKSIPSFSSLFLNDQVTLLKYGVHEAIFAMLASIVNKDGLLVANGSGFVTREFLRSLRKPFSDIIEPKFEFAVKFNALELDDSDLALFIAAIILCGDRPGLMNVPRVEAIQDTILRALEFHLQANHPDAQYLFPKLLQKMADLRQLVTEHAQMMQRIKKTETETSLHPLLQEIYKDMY
# Sequence of human Peroxisome Proliferator-activated Receptor alpha (PPARa), PPARA (gene 5465) (Q07869 whole entry, looked up, the tested form may be a part): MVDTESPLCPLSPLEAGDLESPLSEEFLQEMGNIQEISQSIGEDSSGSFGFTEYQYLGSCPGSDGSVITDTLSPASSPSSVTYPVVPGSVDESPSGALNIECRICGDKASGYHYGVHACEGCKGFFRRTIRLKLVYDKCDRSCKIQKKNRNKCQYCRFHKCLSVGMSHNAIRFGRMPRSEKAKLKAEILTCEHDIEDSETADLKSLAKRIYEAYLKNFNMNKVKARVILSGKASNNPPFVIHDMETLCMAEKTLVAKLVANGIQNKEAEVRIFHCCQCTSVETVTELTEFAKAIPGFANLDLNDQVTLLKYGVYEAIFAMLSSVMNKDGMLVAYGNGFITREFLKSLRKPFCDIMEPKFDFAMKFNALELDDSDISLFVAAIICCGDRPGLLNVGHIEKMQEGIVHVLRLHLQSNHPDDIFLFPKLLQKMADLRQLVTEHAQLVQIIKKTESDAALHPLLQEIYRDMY
# Sequence of Cellular tumor antigen p53 (Homo sapiens) (P04637 whole entry, looked up, the tested form may be a part): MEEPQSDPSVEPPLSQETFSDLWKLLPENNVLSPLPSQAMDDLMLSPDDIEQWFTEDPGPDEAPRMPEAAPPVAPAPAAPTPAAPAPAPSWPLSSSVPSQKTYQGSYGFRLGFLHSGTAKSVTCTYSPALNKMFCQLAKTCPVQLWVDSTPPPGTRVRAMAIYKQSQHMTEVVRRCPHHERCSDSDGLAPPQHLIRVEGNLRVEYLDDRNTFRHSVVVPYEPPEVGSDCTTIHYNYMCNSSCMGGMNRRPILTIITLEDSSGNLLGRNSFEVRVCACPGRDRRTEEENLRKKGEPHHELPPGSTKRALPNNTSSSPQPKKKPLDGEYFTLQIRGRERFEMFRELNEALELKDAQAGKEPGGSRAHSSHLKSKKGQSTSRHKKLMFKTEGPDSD
# Sequence of Transcriptional activator Myb (Homo sapiens) (P10242 whole entry, looked up): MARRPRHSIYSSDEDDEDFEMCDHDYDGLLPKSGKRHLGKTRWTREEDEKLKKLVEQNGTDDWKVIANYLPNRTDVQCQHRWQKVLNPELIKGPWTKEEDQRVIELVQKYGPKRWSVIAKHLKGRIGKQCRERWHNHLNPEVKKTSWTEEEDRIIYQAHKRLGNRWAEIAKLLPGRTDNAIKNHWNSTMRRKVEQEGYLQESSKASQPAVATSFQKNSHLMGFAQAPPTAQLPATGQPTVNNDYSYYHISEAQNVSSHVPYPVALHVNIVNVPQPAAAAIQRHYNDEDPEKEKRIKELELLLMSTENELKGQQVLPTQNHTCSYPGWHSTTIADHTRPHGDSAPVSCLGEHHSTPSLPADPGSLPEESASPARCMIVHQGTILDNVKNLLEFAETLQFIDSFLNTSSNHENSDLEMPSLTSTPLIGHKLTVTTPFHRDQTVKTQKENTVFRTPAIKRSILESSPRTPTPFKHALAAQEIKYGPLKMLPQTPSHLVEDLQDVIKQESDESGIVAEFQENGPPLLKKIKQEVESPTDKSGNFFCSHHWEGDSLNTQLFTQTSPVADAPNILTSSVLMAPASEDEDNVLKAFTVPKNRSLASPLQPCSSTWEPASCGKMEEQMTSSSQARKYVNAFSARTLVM
# Sequence of Nuclear respiratory factor 1 (Homo sapiens) (Q16656 whole entry, looked up): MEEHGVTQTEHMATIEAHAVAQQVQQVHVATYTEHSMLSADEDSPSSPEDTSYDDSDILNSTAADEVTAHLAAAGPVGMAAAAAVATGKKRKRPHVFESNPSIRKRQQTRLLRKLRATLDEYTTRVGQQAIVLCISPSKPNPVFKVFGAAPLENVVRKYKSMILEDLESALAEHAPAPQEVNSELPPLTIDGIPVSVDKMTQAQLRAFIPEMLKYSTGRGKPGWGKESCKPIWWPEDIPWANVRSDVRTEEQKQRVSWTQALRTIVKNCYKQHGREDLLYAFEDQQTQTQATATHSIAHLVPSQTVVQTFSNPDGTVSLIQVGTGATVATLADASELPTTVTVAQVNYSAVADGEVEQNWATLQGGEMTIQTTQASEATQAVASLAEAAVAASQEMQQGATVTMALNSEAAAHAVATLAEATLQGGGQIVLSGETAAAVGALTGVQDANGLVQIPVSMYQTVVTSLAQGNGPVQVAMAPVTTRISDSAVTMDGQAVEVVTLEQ
# Sequence of Nuclear receptor subfamily 4 group A member 2 (Homo sapiens) (P43354 whole entry, looked up, the tested form may be a part): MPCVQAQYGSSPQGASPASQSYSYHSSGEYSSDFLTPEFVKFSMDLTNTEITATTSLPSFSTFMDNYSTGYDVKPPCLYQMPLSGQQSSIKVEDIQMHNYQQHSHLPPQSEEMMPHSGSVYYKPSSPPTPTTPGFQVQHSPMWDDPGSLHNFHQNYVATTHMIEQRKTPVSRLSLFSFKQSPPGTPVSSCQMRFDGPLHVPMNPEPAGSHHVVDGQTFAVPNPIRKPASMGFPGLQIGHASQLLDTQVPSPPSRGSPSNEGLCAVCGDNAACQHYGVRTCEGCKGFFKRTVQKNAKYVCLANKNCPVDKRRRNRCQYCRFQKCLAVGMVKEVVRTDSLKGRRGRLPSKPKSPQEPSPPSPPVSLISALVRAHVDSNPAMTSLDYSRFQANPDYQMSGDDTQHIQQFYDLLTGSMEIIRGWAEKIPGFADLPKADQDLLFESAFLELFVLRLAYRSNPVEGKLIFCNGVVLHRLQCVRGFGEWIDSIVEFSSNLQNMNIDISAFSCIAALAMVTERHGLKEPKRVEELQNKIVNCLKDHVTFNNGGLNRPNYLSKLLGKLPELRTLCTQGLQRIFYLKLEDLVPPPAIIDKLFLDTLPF
# Sequence of Myc proto-oncogene protein (Homo sapiens) (P01106 whole entry, looked up, the tested form may be a part): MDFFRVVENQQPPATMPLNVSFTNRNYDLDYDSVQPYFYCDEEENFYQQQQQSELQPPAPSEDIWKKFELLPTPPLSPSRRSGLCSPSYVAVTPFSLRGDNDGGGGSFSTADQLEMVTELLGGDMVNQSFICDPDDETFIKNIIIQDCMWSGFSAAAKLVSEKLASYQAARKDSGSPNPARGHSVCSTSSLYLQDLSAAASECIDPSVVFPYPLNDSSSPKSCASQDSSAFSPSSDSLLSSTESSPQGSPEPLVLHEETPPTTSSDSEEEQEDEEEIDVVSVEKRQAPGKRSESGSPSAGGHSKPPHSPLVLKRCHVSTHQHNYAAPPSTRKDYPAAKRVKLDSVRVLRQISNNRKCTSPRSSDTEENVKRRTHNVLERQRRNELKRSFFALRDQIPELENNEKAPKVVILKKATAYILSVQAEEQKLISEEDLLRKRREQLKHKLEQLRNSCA
# Sequence of human Retinoic Acid Receptor beta (RARb), RARB (gene 5915) (P10826 whole entry, looked up): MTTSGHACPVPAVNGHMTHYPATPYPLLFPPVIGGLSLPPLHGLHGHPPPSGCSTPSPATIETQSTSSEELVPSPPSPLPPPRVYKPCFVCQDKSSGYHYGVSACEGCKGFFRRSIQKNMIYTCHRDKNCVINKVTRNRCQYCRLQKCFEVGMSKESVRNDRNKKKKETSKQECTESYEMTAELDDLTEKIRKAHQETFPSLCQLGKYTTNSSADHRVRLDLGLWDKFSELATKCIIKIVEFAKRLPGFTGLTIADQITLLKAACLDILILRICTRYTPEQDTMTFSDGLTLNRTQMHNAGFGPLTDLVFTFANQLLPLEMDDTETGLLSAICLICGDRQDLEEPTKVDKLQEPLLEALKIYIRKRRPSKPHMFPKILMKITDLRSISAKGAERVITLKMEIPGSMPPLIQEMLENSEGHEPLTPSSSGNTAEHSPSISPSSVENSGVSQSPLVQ
smiles,measurement,setting,value
NNC(=S)NN,outcome,[1],inactive
same,outcome,[2],inactive
same,outcome,[3],inactive
same,outcome,[4],inactive
same,outcome,[5],inactive
same,outcome,[6],inactive
same,outcome,[7],inactive
same,outcome,[8],inactive
COc1ccc(OC)c(C=O)c1,outcome,[9],inactive
same,outcome,[10],inactive
same,outcome,[2],inactive
same,outcome,[3],inactive
same,outcome,[4],inactive
same,outcome,[5],inactive
same,outcome,[6],inactive
same,outcome,[7],inactive
same,outcome,[8],inactive
COc1cc(OC)nc(NC(=O)NS(=O)(=O)c2ncccc2C(=O)N(C)C)n1,outcome,[1],inactive
same,outcome,[11],inactive
same,outcome,[2],inactive
same,outcome,[3],inactive
same,outcome,[4],inactive
same,outcome,[5],inactive
same,outcome,[6],inactive
same,outcome,[7],inactive
same,outcome,[8],inactive
same,outcome,[12],inactive
same,outcome,[13],inactive
same,outcome,[14],inactive
same,outcome,[15],inactive
same,outcome,[16],inactive
same,outcome,[17],inactive
COc1cccc(C=O)c1,outcome,[1],inactive
same,outcome,[11],inactive
same,outcome,[2],inactive
same,outcome,[3],inactive
same,outcome,[4],inactive
same,outcome,[5],inactive
same,outcome,[6],inactive
same,outcome,[7],inactive
same,outcome,[8],inactive
same,outcome,[18],inactive
OCc1ccco1,outcome,[1],inactive
same,outcome,[11],inactive
same,outcome,[2],inactive
same,outcome,[3],inactive
same,outcome,[4],inactive
same,outcome,[5],inactive
same,AC50,[6],49.6 µM (active)
same,outcome,[7],inactive
same,outcome,[8],inactive
same,outcome,[12],inactive
same,outcome,[13],inactive
same,outcome,[14],inactive
same,outcome,[19],inactive
same,outcome,[17],inactive
O=C1CCCN1,outcome,[1],inactive
same,outcome,[11],inactive
same,outcome,[2],inactive
same,outcome,[3],inactive
same,outcome,[4],inactive
same,outcome,[5],inactive
same,outcome,[6],inactive
same,outcome,[7],inactive
COc1ccccc1OC,outcome,[1],inactive
same,outcome,[10],inactive
same,outcome,[2],inactive
same,outcome,[3],inactive
same,outcome,[4],inactive
same,outcome,[5],inactive
same,outcome,[6],inactive
same,outcome,[7],inactive
same,outcome,[8],inactive
same,outcome,[15],inactive
same,outcome,[16],inactive
same,outcome,[18],inactive
CCCCC(CC)CO[N+](=O)[O-] (stereo not given),outcome,[1],inactive
same,outcome,[10],inactive
same,outcome,[3],inactive
same,outcome,[4],inactive
same,AC50,[6],167 µM (active)
same,outcome,[7],inactive
same,outcome,[8],inactive
same,AC50,[12],28.6 µM (active)
same,outcome,[13],inactive
same,outcome,[14],inactive
same,outcome,[17],inactive
CC(=O)c1cc(C(C)(C)C)cc2c1CCC2(C)C,outcome,[9],inactive
same,AC50,[10],27.3 µM (active)
same,outcome,[11],inactive
same,outcome,[2],inactive
same,AC50,[3],74.2 µM (active)
same,AC50,[4],146 µM (active)
same,AC50,[5],156 µM (active)
same,AC50,[6],61.7 µM (active)
same,AC50,[7],68.3 µM (active)
same,outcome,[8],inactive
same,outcome,[16],inactive
O=CC=O,outcome,[1],inactive
same,outcome,[11],inactive
same,outcome,[3],inactive
same,outcome,[4],inactive
same,outcome,[6],inactive
same,outcome,[7],inactive
same,outcome,[15],inactive
N#CCc1ccc(Cl)cc1,outcome,[1],inactive
same,outcome,[2],inactive
same,outcome,[3],inactive
same,outcome,[4],inactive
same,outcome,[5],inactive
same,outcome,[6],inactive
same,outcome,[7],inactive
same,outcome,[8],inactive
O=S(=O)(c1ccc(Cl)cc1)c1ccc(Cl)cc1,outcome,[1],inactive
same,outcome,[2],inactive
same,outcome,[3],inactive
same,outcome,[4],inactive
same,AC50,[6],10 µM (active)
same,outcome,[7],inactive
same,outcome,[8],inactive
same,outcome,[12],inactive
same,outcome,[13],inactive
same,outcome,[14],inactive
same,outcome,[16],inactive
same,outcome,[17],inactive
